Rab9 prom act = activators of Rab9 promoter | Potency, µM (highest dose often 9.22 µM), for inactives: at the highest dose activation, negative = inhibition, hits mostly activators | Huh7 Rab9 promoter-luciferase reporter, luminescence, 24 h | 320,000 tested, 2.8% active; further: % of control where 0% means no effect; nearly all actives have a fitted effect of over 60% in size
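Rab9 promoter-driven luciferase in stably transfected Huh7 cells; 1500 cells/well rested 2 h, exposed to compound in DMSO for 24 h at 37 °C, 5% CO2. Luminescence read 10 min after adding luciferase reagent at ambient temperature.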
SMN2 splice up = enhancers of SMN2 splice variant expression. HEK293 SMN2-luciferase splicing reporter, luminescence, 30-36 h. Potency, µM (highest dose often 46.1 µM), without a hit: top-dose activity change, positive = activation, usual class: activators. 210,000 tested, 2.8% active. AID 1458; further: % of control where 0% means no effect; nearly all actives have a fitted effect of over 55% in size
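qHTS luciferase splicing reporter: luminescence rises when SMN2 exon 7 is included in transfected HEK293 cells. Compound exposure lasted 30-36 h at 37C, with 4.5 mM final sodium butyrate as control, followed by a ONE-Glo read.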
ELG1 repair inh = inhibitors of ELG1-dependent DNA repair in HEK293T cells; HEK293T ELG1-luciferase reporter, luminescence, 16 h; DNA damage induced by 5-fluorouridine; Potency, µM (series often up to 46.1 µM), without a hit: at the highest dose activity change, negative = inhibition, most hits filed as inhibitors; 330,000 tested, 2.3% active; AID 504467; further: on the % scale 0 is the no-effect control and ±100 the full control effect; nearly all actives have a fitted effect of over 55% in size
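Luminescence from the luciferase reporter, measured 30 min after ONE-Glo reagent at room temperature, was the read-out. Beforehand, 2,000 cells per well were exposed for 16 hr at 37 °C to 5-fluorouridine together with compound or vehicle.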
NPC1 prom act = activators of NPC1 promoter; Huh7 NPC1 promoter luciferase reporter, 24 h; 320,000 tested, 2.4% active; Potency, µM (highest dose often 9.22 µM), for inactives: at the highest dose activation, usual class: activators; AID 485313; further: % of control where 0% means no effect; nearly all actives have a fitted effect of over 60% in size
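Cells: Huh7 expressing luciferase under the NPC1 promoter, 1500/well. Seeded 2 h, compound added, incubated 24 h at 37 °C. Luciferase reagent, 10 min ambient, then luminescence.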
ELG1 genotox = induces genotoxicity in HEK293T cells with luciferase-tagged ELG1; AID 504466; 330,000 tested, 1.3% active; Potency, µM (titrated, usually from 46 µM), for the others: top-dose activity change, positive = activation, hits mostly activators; HEK293T ELG1-luciferase reporter, luminescence, 16 h; further: % of control where 0% means no effect; nearly all actives have a fitted effect of over 60% in size
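16 hr compound incubation (37 °C, 5% CO2) of HEK293T cells carrying luciferase-tagged ELG1; luciferase then measured by ONE-Glo luminescence after 30 min at RT.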
FLuc counter = inhibits or activates purified firefly luciferase, miR-21 counter-screen. P08659. purified FLuc, Km substrates, luminescence inhibition. Potency, µM (doses to about 57.5 µM), for the others: at the top dose activity change, negative = inhibition, most hits filed as inhibitors. 360,000 tested, 6.9% active;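 further: plate controls were vehicle for no effect and reference inhibitor for full effect; nearly all actives have a fitted effect of over 55% in size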
Target sequence (P08659 whole entry, looked up): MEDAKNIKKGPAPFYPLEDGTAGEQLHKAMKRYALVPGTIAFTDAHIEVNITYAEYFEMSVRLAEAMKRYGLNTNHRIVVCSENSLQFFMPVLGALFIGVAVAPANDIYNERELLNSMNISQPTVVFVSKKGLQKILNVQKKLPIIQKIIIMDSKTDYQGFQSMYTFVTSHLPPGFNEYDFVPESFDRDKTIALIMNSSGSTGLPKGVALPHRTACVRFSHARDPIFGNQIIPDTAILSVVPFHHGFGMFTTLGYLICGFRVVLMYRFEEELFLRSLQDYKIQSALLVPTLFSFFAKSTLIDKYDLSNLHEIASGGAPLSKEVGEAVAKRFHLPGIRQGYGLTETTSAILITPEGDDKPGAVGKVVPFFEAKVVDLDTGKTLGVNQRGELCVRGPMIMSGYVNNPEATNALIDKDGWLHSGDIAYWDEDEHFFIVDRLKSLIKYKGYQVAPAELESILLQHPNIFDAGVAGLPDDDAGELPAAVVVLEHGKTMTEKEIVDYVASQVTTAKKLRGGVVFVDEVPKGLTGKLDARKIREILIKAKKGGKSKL
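Purified P. pyralis luciferase (10nM final) with 10uM D-luciferin and 10uM ATP (Km levels) in 50mM Tris acetate pH 7.5, 10mM Mg acetate, 0.01% Tween-20, 0.05% BSA; qHTS 6-point titration, ~60 µM downward; luminescence read.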
The depositor's hits bear a star; ? = inconclusive; . = no result given; [ ] = another dose, or the depositor's remark. In the library only some 9.4% were active in any assay of this set; here they are far more common. The call rests on the fitted dose curve; in most records, active means well fitted curve in the direction sought with a large enough effect; inconclusive means small, poorly fitted or top-dose-only effect, or another doubt; inactive means no such curve, though single readings can be large; an effect the other way counts as inactive or inconclusive. Potency means the concentration at half of the fitted maximal effect.

SMILES	Rab9 prom act	SMN2 splice up	ELG1 repair inh	NPC1 prom act	ELG1 genotox	FLuc counter
CCOC(=O)COc1ccc(Br)cc1/C=C1\SC(N)=NC1=O	7%	.	5%	0%	3%	0%
O=C(OCc1nc2ccccc2s1)c1ccc(Br)s1	14%	-14%	?	12%	4%	19µM*
Cc1ccnc(NC(=O)/C=C/c2ccccc2[N+](=O)[O-])c1	0.56µM*	2.8µM*	?	2µM*	2.6µM*	3.4µM*
O=C(/C=C/c1c(F)cccc1Cl)Nc1ccncc1	?	-23%	?	29%	16%	7.6µM*
Cc1ccc2cccc(OCC(=O)Nc3cccc(S(=O)(=O)N4CCCC4)c3)c2n1	-3%	.	18µM*	-2%	-12%	0%
CCOc1ccc(-c2ccc(NS(=O)(=O)c3cc(C)c(C)cc3C)cc2)nn1	.	.	.	.	.	-20%
CCOC(=O)C1CCCN(C(=O)CN2C(=O)/C(=C/c3ccc(OC)cc3)Oc3ccccc32)C1 (configuration not stated)	-1%	-50%	23µM*	0%	-15%	15µM*
CCCCNC(=O)N(C)c1nc2ccccc2s1	1.8µM*	.	?	?	?	13µM*
CCOC(=O)c1csc(NC(=O)c2ccc3c(c2)OCCO3)n1	?	.	?	?	1%	3.8µM*
CCc1ccccc1NC(=O)Cn1nnc(-c2nc(-c3ccncc3)no2)c1N	.	.	.	.	.	-1%
CCOC(=O)c1sc(NC(=O)Nc2ccc(Cl)cc2)cc1C	1%	-22%	14%	20%	?	6.7µM*
Cc1cc(NC(=O)c2ccc(-c3ccccc3[N+](=O)[O-])o2)no1	.	.	15%	.	5%	.
N#Cc1c(N2CCCC2)nsc1-c1ccccc1	?	.	?	?	?	15µM*
CNC1=C(N(C(C)=O)c2ccc(Br)cc2)C(=O)c2ccccc2C1=O	-39%	-84%	3.7µM*	-35%	-13%	-7%
CC(C)C(NC(=O)c1ccc2c(c1)OCCO2)c1nc2ccccc2[nH]1 (configuration not stated)	-7%	.	?	-9%	?	-1%
COc1ccc2c(Cc3c4ccccc4cc4ccccc34)cncc2c1O	.	-5%[9.22 µM]	.	.	.	.
COc1cc(-c2cc(C(=O)Nc3ccc(S(=O)(=O)Nc4ncccn4)cc3)c3ccccc3n2)cc(OC)c1OC	12%	.	-15%	-3%	0%	?
Cc1ccccc1-c1nc2sc3c(c2c(=O)o1)CCC3	4%	33%	17%	-2%	3%	2.4µM*
Cc1cc(/C=N/NC(=O)c2ccncc2)c(C)n1-c1ccccc1	?	?	?	23%	?	1.9µM*
Cc1c(C(=O)Nc2cccc(F)c2)cnn1-c1ccccc1	1.4µM*	.	?	1.6µM*	?	6µM*
COn1c(-c2ccccc2)nc2ccc(Cl)cc21	?	28%	?	?	14%	12µM*
O=C(Nc1cccc2nsnc12)c1ccc(F)cc1	12%	?	?	6%	-4%	?
Cc1ccc(NC(=O)[C@@H](c2ccccc2)N2Cc3ccccc3C2=O)cc1F	.	-4%	.	.	.	-9%
NC=O	.	-10%	.	.	.	.
COc1cc(/C=N/Nc2nc3ccccc3s2)cc([N+](=O)[O-])c1O	22%	.	?	?	4%	11µM*
SMILES	Rab9 prom act	SMN2 splice up	ELG1 repair inh	NPC1 prom act	ELG1 genotox	FLuc counter
C/C(=N\NC(=O)c1ccn(C)n1)c1ccco1	2.5µM*	.	?	?	16µM*	17µM*
CCOC(=O)c1c(C)[nH]c(/C(C)=N/O)c1C	11%	-4%	?	17%	-9%	-15%
Cc1ccc(NC(=O)c2cccc3cccnc23)cc1	1.6µM*	.	?	2.5µM*	?	5.4µM*
O=C(CCC(=O)N1Cc2ccccc2Oc2ncccc21)NCc1ccccc1Cl	.	.	.	.	.	-20%
CCOC(=O)c1c(C)nc2c3ccccc3ccn12	2.2µM*	13µM*	?	18%	4.1µM*	3.8µM*
Cc1ccc(CCNC(=O)c2cccc(N3CCCC3=O)c2)cc1	29%	.	?	18%	12%	?
COC(=O)CSCc1nc(-c2ccc(C(=O)OC)cc2)oc1C	.	.	.	.	.	-22%
O=C1CC(Cc2ccc(Cl)cc2)C(=O)N1c1ccccn1 (configuration not stated)	-2%	32µM*	13%	-3%	4%	-2%
COc1ccc2c(C)cc(SCC(=O)c3ccc4c(c3)OCO4)nc2c1	7%	-11%	?	-1%	-7%	?
N#Cc1ccc(Cn2ccnc2C(=O)Nc2ccccc2)cc1	6%	-7%	2%	4%	8%	?
CC(C)(C)c1nnc(NC(=O)c2ccc3c(c2)OCO3)s1	2.5µM*	.	?	2µM*	?	6.7µM*
COc1ccc(OC)c(C2CC(=O)Nc3ccc4ccccc4c32)c1 (configuration not stated)	.	1%	.	.	.	-13%
COc1cccc(OC(=O)CSc2nnc(-c3cccs3)o2)c1	.	.	.	.	.	4%
COc1ccc(CNC(=O)CN(c2ccccc2OC)S(=O)(=O)c2cccs2)cc1	.	.	?	.	-8%	.
CC(C)COc1ccc(-c2nnn(CC(=O)N3CCCC3)n2)cc1	20%	9%	?	18%	?	12µM*
c1ccc(-c2nc(N3CCCCCC3)c3ccccc3n2)nc1	-35%	.	2.6µM*	-24%	-7%	-16%
COc1c(O)ccc(/C=N/NC(=O)c2ccc3c(c2)OCCO3)c1[N+](=O)[O-]	?	.	?	?	?	2.7µM*
O=C(NCc1cccnc1)C1CCC(c2ccc(Cl)cc2)CC1 (configuration not stated)	-12%	.	9.2µM*	-10%	-7%	0%
CCn1c(SCC(=O)Nc2c(C)cccc2C)nnc1-c1nonc1NC(C)=O	.	.	.	.	.	-1%
CCCCSCCCNC(=O)c1c[nH]c2ccc(S(=O)(=O)Nc3cccc(OC)c3)cc2c1=O	.	.	.	.	.	-18%
CCc1nn(CC(=O)N(CC)Cc2ccccc2)c(=O)c2cc3occc3n12	.	-3%	.	.	.	-8%
CCN(CC)S(=O)(=O)c1ccc(NC(=O)c2cc(=O)[nH]c3ccccc23)cc1	2%	2%	?	-5%	0%	-3%
COc1cccc(-c2csc(N3CCN(C(=O)Nc4ccc(Cl)cc4)CC3)n2)c1	0%	.	?	-1%	-12%	?
Cc1ccc(NC(=O)c2ccc(F)cc2)cc1S(=O)(=O)N1CCCCCC1	-10%	-36%	16µM*	3%	-10%	?
Cc1ccc(N=Cc2cccc(O)c2O)c(C)c1	9%	21%	2%	1%	-2%	?
c1ccc(CN=C2NN=C(c3cc4ccccc4o3)CS2)cc1	18%	18%	?	18%	1%	17µM*

Assay outcomes (PubChem)
